From PubChem
ALDH1A1 block: ALDH1A1 (human) enzyme inhibition | Purified ALDH1A1, NADH fluorescence, propionaldehyde substrate | Potency, µM (doses to about 75.3 µM), usual class: inhibitors | 220,000 compounds, 7.3% hits
HTT cytoprotect: protects HTT-Q103 PC12 cells, measured by ATP; PC12 HTT-Q103 induced, cytoprotection, ATP luminescence, 40 h; Potency, µM (series often up to 56.4 µM), actives largely listed as activators; 230,000 compounds, 0.14% hits; AID 1471; active = well fitted curve in the direction sought with a large enough effect; inconclusive = small, poorly fitted or top-dose-only effect, or another doubt; inactive = no such curve, though single readings can be large; an effect the other way counts as inactive or inconclusive; also: nearly all actives have a fitted effect of over 45% in size
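Quantitative HTS on tebufenozide-induced (100 nM) PC12 cells expressing HTTQ103 exon 1–GFP; compounds tested as a concentration series; survival measured via cellular ATP.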
HttQ103 aggreg: inhibitors of mutant huntingtin aggregate formation in PC12 cells | PC12 HttQ103-GFP aggregates, Acumen cytometry, 40 h | Potency, µM (series often up to 46.1 µM), hits mostly inhibitors | 220,000 compounds, 1.1% hits; active = well fitted curve in the direction sought with a large enough effect; inconclusive = small, poorly fitted or top-dose-only effect, or another doubt; inactive = no such curve, though single readings can be large; an effect the other way counts as inactive or inconclusive; also: nearly all actives have a fitted effect of over 60% in size
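Steps: seed 1500 PC12 HTTQ103-GFP cells/well; add tebufenozide, 100 nM final; add compound titration; add ATPLite reagent; quantify GFP aggregates by laser scanning cytometry.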
CBFb-RUNX1 inh: inhibitors of human CBF-beta and RUNX1 interaction; 230,000 tested, under 10 active; AlphaScreen CBFb-His/RUNX1-biotin binding, biochemical; AID 1477; Potency, µM (series often up to 59.8 µM), usual class: inhibitors; Q01196+Q13951; active = well fitted curve in the direction sought with a large enough effect; inconclusive = small, poorly fitted or top-dose-only effect, or another doubt; inactive = no such curve, though single readings can be large; an effect the other way counts as inactive or inconclusive
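Interaction loss through any mechanism counts as activity. Pre-formed complex of His-CBF-beta and biotin-RUNX1 (30 nM apiece) is incubated with compound 15 min, then with 50 ng nickel and 50 ng streptavidin beads for 90 min before AlphaScreen detection.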
HPGD block: HPGD (human) dehydrogenase inhibition; P15428; purified HPGD, NADH fluorescence kinetic, PGE2 substrate; Potency, µM, hits mostly inhibitors; 150,000 compounds, 4.3% hits
Target sequence (P15428 whole entry, looked up): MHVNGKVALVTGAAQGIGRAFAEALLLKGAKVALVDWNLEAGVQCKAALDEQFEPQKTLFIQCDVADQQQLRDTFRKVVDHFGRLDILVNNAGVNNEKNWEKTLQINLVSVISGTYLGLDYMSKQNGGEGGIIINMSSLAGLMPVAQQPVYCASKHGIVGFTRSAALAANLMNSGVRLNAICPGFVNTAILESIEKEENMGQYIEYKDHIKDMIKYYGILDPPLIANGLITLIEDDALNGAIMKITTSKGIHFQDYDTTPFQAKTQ
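NADH formation kinetics: reaction with 30 uM PGE2 and 1 mM NAD+ (final), 20 nM enzyme, Tris-HCl pH 8 with Tween 20, after 15 min compound preincubation at room temperature. Fluorescence change, last versus first of five reads.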
JMJD2E inh: inhibitors of human JMJD2E histone demethylase. B2RXH2. JMJD2E catalytic domain, FDH-coupled NADH fluorescence (FDH is formaldehyde dehydrogenase). Potency, µM (doses to about 57.1 µM), hits mostly inhibitors. 230,000 compounds, 1.6% hits; also: nearly all actives have a fitted effect of over 50% in size
Target sequence (B2RXH2 1-337 limits assumed): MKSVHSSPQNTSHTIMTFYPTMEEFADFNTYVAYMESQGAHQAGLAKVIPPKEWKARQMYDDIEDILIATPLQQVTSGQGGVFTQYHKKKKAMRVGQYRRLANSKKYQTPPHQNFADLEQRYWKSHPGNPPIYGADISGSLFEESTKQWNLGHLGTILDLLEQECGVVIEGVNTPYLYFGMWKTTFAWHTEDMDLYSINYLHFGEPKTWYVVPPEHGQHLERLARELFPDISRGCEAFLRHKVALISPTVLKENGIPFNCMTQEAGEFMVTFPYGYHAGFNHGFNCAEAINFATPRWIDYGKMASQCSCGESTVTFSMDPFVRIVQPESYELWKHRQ
Large screens that a line does not name were inactive; ! = not confirmed by another sample. Sampled rows, rich in hits. Any-hit rate of the full collection: about 9.8%. Unless noted, calls follow the shape of the dose curve; as a rule, active = well fitted inhibition curve with a large enough effect (not every such curve was filed as active); inconclusive = small, poorly fitted or top-dose-only effect, or another doubt; inactive = no such curve, though single readings can be large or run the other way.

CN(Cc1cc2ccccc2[nH]c1=O)C(=O)COc1ccccc1	JMJD2E inh inconclusive (no result: ALDH1A1 block, HPGD block)
COc1ccc(CCN2C(=O)CN(Cc3ccccc3)CC2=O)cc1OC	none (no result: HTT cytoprotect)
COc1ccc(C(C)C)cc1S(=O)(=O)N1CCN(c2ccccc2)CC1	ALDH1A1 block inconclusive (no result: HPGD block)
COc1ccc(-n2cccc2C=O)cc1	ALDH1A1 block 11µM
CC1Cc2ccccc2N1C(=O)C1CCCN(S(=O)(=O)c2cccc3nsnc23)C1 (stereo not drawn)	none
Cn1c(-c2cccc(Br)c2)n[nH]c1=O	none (no result: HPGD block)
CCN(CC)CCN1c2ccccc2Sc2ccc3ccccc3c21	JMJD2E inh inconclusive
C=CCOC(=O)C1=C[C@H](c2cn(C(C)=O)c3ccccc23)C[C@H](OCc2ccc(CO)cc2)O1	none (no result: HPGD block)
COc1ccc(OC)c(/C=c2\sc3nc(-c4cccs4)nn3c2=O)c1	JMJD2E inh inconclusive
COc1cccc(NC(=O)CC2S/C(=N\S(=O)(=O)c3ccccc3)N(c3ccccc3)C2=O)c1 (stereo not drawn)	ALDH1A1 block 20µM
CCNc1nc2cccnc2s1	none (no result: ALDH1A1 block, HPGD block)
C/C(CC(=O)Nc1cccc(Cl)c1C)=N\NC(=O)Cc1csc(N)n1	none (no result: HPGD block)
Cc1cc(NC(=O)CSc2nnnn2-c2ccc(C)c(C)c2)no1	ALDH1A1 block inconclusive (no result: HPGD block)
O=C(/C=C/c1ccc(O)c(O)c1)NC(=O)c1ccccc1O	CBFb-RUNX1 inh inconclusive, HPGD block inconclusive, JMJD2E inh 14µM (no result: HttQ103 aggreg)
COc1c2occc2c(OC)c2c(=O)cc(C)oc12	HPGD block 28µM!
CCN(CC)c1ccc(C2NCC(c3ccc([N+](=O)[O-])cc3)O2)cc1 (stereo not drawn)	ALDH1A1 block 0.282µM
CN1/C(=C\C=N\NC(=O)c2ccccc2Br)C(C)(C)c2ccccc21	ALDH1A1 block 28µM, HttQ103 aggreg 11µM, JMJD2E inh inconclusive
Cc1nc(SCC(=O)NCc2cccs2)nc(C)c1C	none (no result: HPGD block)
COc1ccc(CN=Cc2c(O)[nH]c3ccccc23)cc1	none (no result: HPGD block)
COc1ccc(-c2ccc(=O)n(CC(=O)Nc3ccc(C(=O)NC4CC4)cc3)n2)cc1OC	HPGD block 16µM
CC(=O)Cc1nsc(Nc2ccc(F)cc2)n1	none (no result: HPGD block)
Cc1ccc(NS(=O)(=O)c2ccc(NC(=O)C3CCCO3)cc2)cc1 (stereo not drawn)	ALDH1A1 block 22.4µM, HttQ103 aggreg inconclusive
O=C(CNC(=O)c1ccc2c(c1)OCCO2)N/N=C/c1ccc(O)cc1O	JMJD2E inh 13µM
C=CCN(c1ccccc1C(=O)O)S(=O)(=O)c1ccc(C)cc1	ALDH1A1 block inconclusive (no result: HPGD block)
Cc1ccc(N[C@H](c2ccccc2)c2ccc3cccnc3c2O)cc1	ALDH1A1 block inconclusive (no result: HttQ103 aggreg, CBFb-RUNX1 inh, JMJD2E inh)
Nc1cc(=O)[nH]n1C1CCCCC1	none (no result: HPGD block)
CCN(CC)S(=O)(=O)c1ccc(Oc2ccc(S(=O)(=O)N(CC)CC)cc2)cc1	HttQ103 aggreg 2.8µM
Cc1nc(NCCc2ccccc2F)c(C#N)c(C)c1[N+](=O)[O-]	ALDH1A1 block 14µM
N#CC1=C(N)C(C#N)(C#N)C(c2cccnc2)C2COCC=C12 (stereo not drawn)	HPGD block 28µM
O=C(c1ccco1)n1nc(-c2ccccc2)nc1SCc1ccccc1	HPGD block 18µM
COc1cccc(C(=O)N(c2ccccc2)C2C=CS(=O)(=O)C2)c1 (stereo not drawn)	none (no result: HPGD block)
Cc1ccc(CN2CCNC(=O)C2CC(=O)NCC(F)(F)F)o1 (stereo not drawn)	none (no result: HPGD block)
CCc1nc(SCc2cc(Cl)ccc2OC)n[nH]1	HPGD block 13µM
COc1ccccc1N1C(=O)CC(Sc2nc(C)cc(C)n2)C1=O (stereo not drawn)	HTT cytoprotect inconclusive
CN(C)S(=O)(=O)c1cccc(NC(=S)N/N=C/c2cc(Br)ccc2O)c1	CBFb-RUNX1 inh inconclusive, JMJD2E inh 10µM (no result: ALDH1A1 block, HPGD block)
Cc1cc(NC(=O)CSc2nnnn2Cc2ccccc2)no1	ALDH1A1 block 32µM
Cc1cccc(C(=O)c2c(N)sc3c2CCC(C)C3)c1 (stereo not drawn)	ALDH1A1 block 7.9µM, HttQ103 aggreg inconclusive (no result: HPGD block)
CS(=O)(=O)N(CC(=O)Nc1ccc(S(=O)(=O)N2CCCC2)cc1)c1cccc(F)c1	none (no result: ALDH1A1 block, HPGD block)
Nc1ccc2nc(SCC(=O)N3CCOCC3)sc2c1	none (no result: HPGD block)
O=C(CC(c1ccccc1)c1cc(Br)ccc1O)N1CCCCC1 (stereo not drawn)	none (no result: ALDH1A1 block, HPGD block)
O=C1CC(C(=O)Nc2cccc(F)c2)n2ncnc2N1 (stereo not drawn)	none (no result: HPGD block)
O=C(/C=C/c1ccccc1Cl)N(Cc1ccccc1)C1CCS(=O)(=O)C1 (stereo not drawn)	ALDH1A1 block 11µM
CN(C)c1ccc(CN(C(=O)c2ccc(Cl)c([N+](=O)[O-])c2)C2CCS(=O)(=O)C2)cc1 (stereo not drawn)	none (no result: ALDH1A1 block, HPGD block)
Cc1cnccc1CN(C)Cc1nc(Cc2ccccc2Cl)no1	ALDH1A1 block inconclusive, JMJD2E inh inconclusive (no result: HPGD block)
Cc1oc(-c2cccs2)nc1CS(=O)CC(=O)NCCc1ccccc1 (stereo not drawn)	ALDH1A1 block inconclusive, HPGD block 32µM
O=C(NCc1ccc2c(c1)OCO2)c1ccccc1	none (no result: HPGD block)
O=C(CN(Cc1ccc(Cl)c(Cl)c1)S(=O)(=O)c1ccccc1)N/N=C\c1ccc2c(c1)OCO2	HttQ103 aggreg inconclusive, HPGD block inconclusive
CCOc1ccc(NC(=O)c2cccnc2SC)cc1	none (no result: HPGD block)
Cc1cc(C)n(-c2ccc(C(=O)NC(C)C)cc2)n1	HPGD block 20µM
